Screening data deposited in PubChem BioAssay by National Center for Advancing Translational Sciences (NCATS).
Compounds with a hit are over-represented: about 19% of the library has one in this group of screens.
HT1080 IDH1KD tx: qHTS for induction of synthetic lethality in tumor cells producing 2HG: qHTS for the HT-1080-IDH1KD cell line | AID 686971, 2013 | Potency, µM (highest dose often 46.1 µM), usual class: cytotoxic | 360,000 tested, 2% active | HT-1080 IDH1 knockdown viability, ATP luminescence, 48 h
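% activity derives from luminescence (CellTiter-Glo), normalised to DMSO and no-cell wells. HT-1080-IDH1KD cells, 750/well, had 48 h compound exposure at 37 °C.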
IL-1B inflam inh: qHTS for Inhibitors of Inflammasome Signaling: IL-1-beta AlphaLISA Primary Screen | 360,000 tested, 4.7% active | activity change, % at 57.5 µM | THP-1 LPS/ATP IL-1B secretion, AlphaLISA, 16 h; hits give low values | AID 743279, 2014; in the data active = activity change below about -50%; inconclusive = mostly about -30% to -49%
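Secreted IL-1B measured by AlphaLISA bead assay after 16 h compound exposure of THP-1 cells; compounds (final up to 57.5 uM) added 1 h before LPS (250 ng/mL) and ATP (1.25 mM) stimulation; lower signal means less secretion.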
DT40 TDP1 no CPT: qHTS for Inhibitors of human tyrosyl-DNA phosphodiesterase 1 (TDP1): qHTS in cells in absence of CPT. DT40 Tdp1-/- hTDP1 cells, no CPT, ATP luminescence, 48 h. Potency, µM (titrated, usually from 46.2 µM), hits mostly inhibitors. 420,000 tested, 15% active; also: nearly all actives have a fitted effect of over 55% in size
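Growth of hTDP1-complemented DT40 Tdp1-knockout cells is measured by ATP luminescence after at least 48 hr compound exposure at 37 °C, with DMSO substituting for the 20 nM CPT used in the parallel screen.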
HT1080NT lethal: qHTS for induction of synthetic lethality in tumor cells producing 2HG: qHTS for the HT-1080-NT fibrosarcoma cell line; 360,000 tested, 1.6% active; Potency, µM (top dose mostly 46.1 µM), most hits filed as cytotoxic; HT-1080-NT fibrosarcoma viability, CellTiter-Glo ATP luminescence, 48 h;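 also: NT is the 2HG producing partner of a matched IDH1 knockdown line; nearly all actives have a fitted effect of over 55% in size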
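HT-1080-NT; 750 cells/well; 5% FBS RPMI; 48 h compound, 37 degrees C; CellTiter-Glo luminescence; curve fitting and curve-class assignment.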
DT40 TDP1 CPT: qHTS for Inhibitors of human tyrosyl-DNA phosphodiesterase 1 (TDP1): qHTS in cells in presence of CPT; Potency, µM (top dose mostly 46.2 µM), hits mostly inhibitors; 420,000 tested, 12% active; chicken DT40 Tdp1-/-;hTDP1 cells + 20 nM CPT, ATP luminescence, 48 h; also: nearly all actives have a fitted effect of over 55% in size
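Cell growth measured by CellTiter-Glo luminescence after a minimum 48 h, 37 C compound exposure with 20 nM CPT in Tdp1-knockout DT40 cells stably expressing hTDP1, seeded 400/well; qHTS titration format.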
ELG1 repair inh: qHTS screen for small molecules that inhibit ELG1-dependent DNA repair in human embryonic kidney (HEK293T) cells expressing luciferase-tagged ELG1 | HEK293T ELG1-luciferase reporter, luminescence, 16 h; DNA damage induced by 5-fluorouridine | Potency, µM (top dose mostly 46.1 µM), hits mostly inhibitors | 330,000 tested, 2.3% active; also: nearly all actives have a fitted effect of over 55% in size
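In this reporter screen, reduction of luminescence relative to DMSO vehicle indicated activity. Compounds and 5-fluorouridine were added together to 2,000 cells per well, incubated for 16 hr at 37 °C, then developed with ONE-Glo.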
Of the large screens only hits and unclear results are named; the others gave an inactive call. Unless noted, calls follow the shape of the dose curve; as a rule, active = well fitted curve in the direction sought with a large enough effect; inconclusive = small, poorly fitted or top-dose-only effect, or another doubt; inactive = no such curve, though single readings can be large; an effect the other way counts as inactive or inconclusive.

CC(C)COC(=O)N1CCCCC1c1cc(C(=O)Nc2ccccc2)no1 (stereo not drawn)	DT40 TDP1 no CPT inconclusive, DT40 TDP1 CPT 18µM (no result: ELG1 repair inh)
CC(CN1CCCCC1)OC(=O)C(C)(c1ccccc1)c1ccccc1 (stereo not drawn)	DT40 TDP1 no CPT 20.6µM, DT40 TDP1 CPT inconclusive
CCOC(=O)N1CCN(C(=O)C2CCCN(c3ncnc4c3nc3n4CCCCC3)C2)CC1 (stereo not drawn)	DT40 TDP1 no CPT inconclusive, DT40 TDP1 CPT inconclusive, ELG1 repair inh inconclusive
Cc1cc(Cl)ccc1NC(=O)C1COc2ccccc2O1 (stereo not drawn)	DT40 TDP1 no CPT inconclusive, ELG1 repair inh inconclusive
O=C(NCC1CCCO1)C(c1cccs1)N(C(=O)c1ccc(CN2CCOCC2)o1)c1ccc(Cl)cc1 (stereo not drawn)	DT40 TDP1 no CPT inconclusive
CCOC1=C2CN(S(=O)(=O)c3ccc(C)cc3)C(c3ccc(C)cc3)CC2N(S(=O)(=O)c2ccc(C)cc2)C(c2ccccc2)C1 (stereo not drawn)	DT40 TDP1 CPT inconclusive (no result: ELG1 repair inh)
CN(CCCNC(=O)c1cn(C)c2ccc(S(=O)(=O)N(C)C)cc2c1=O)c1ccccc1	DT40 TDP1 no CPT inconclusive, DT40 TDP1 CPT 18.4µM, ELG1 repair inh inconclusive
CN1CCN(C(=O)c2ccc(N3CCCC3=O)cc2)CC1	none
C=CCn1c(C)cc(C(=O)CSc2nc3ccccc3o2)c1C	IL-1B inflam inh -80, DT40 TDP1 no CPT inconclusive, DT40 TDP1 CPT 16µM, ELG1 repair inh inconclusive
COc1cc(C(=O)/C=C/c2cccnc2)ccc1O	HT1080 IDH1KD tx inconclusive, IL-1B inflam inh -99.2, DT40 TDP1 no CPT 18.4µM, HT1080NT lethal inconclusive, DT40 TDP1 CPT inconclusive, ELG1 repair inh inconclusive
CC(=O)N(C)c1ccc(NC(=S)Nc2ccccc2)cc1	ELG1 repair inh inconclusive
Cc1cccc(OCC2Cn3c(nc4c3c(=O)[nH]c(=O)n4C)O2)c1 (stereo not drawn)	DT40 TDP1 no CPT 10.3µM, DT40 TDP1 CPT inconclusive, ELG1 repair inh inconclusive
COc1ccccc1NS(=O)(=O)c1cccc(C(=O)N/N=C/c2c(C)nn(-c3ccccc3)c2N2CCCC2)c1	DT40 TDP1 no CPT 20.6µM, DT40 TDP1 CPT 20.6µM, ELG1 repair inh inconclusive
COc1ccc(/C=N/NC(=O)c2sccc2OCc2ccc(F)cc2)cc1OC	DT40 TDP1 no CPT 23.1µM, DT40 TDP1 CPT 16.4µM, ELG1 repair inh inconclusive
CCCCn1c(N)c(N(CC(C)C)C(=O)c2cc(C)oc2C)c(=O)[nH]c1=O	none
CCOC(=O)c1c(-c2ccccc2)csc1NC(=O)CSc1ccccc1	DT40 TDP1 no CPT inconclusive
Cc1cc(CNC(=O)COc2ccc(F)cc2Cl)cc(C)c1O	IL-1B inflam inh -88.4, ELG1 repair inh inconclusive
CN(CC(=O)Nc1ccc(Cl)c(C(F)(F)F)c1)C(=O)/C=C/c1ccco1	DT40 TDP1 no CPT 18µM, DT40 TDP1 CPT 18µM
Cc1cccc(OCC(=O)N(Cc2ccc(N(C)C)cc2)C2CCS(=O)(=O)C2)c1 (stereo not drawn)	IL-1B inflam inh -50
COc1cc(Cl)ccc1OCc1cc(C(=O)N2C[C@]3(C)C[C@H]2CC(C)(C)C3)no1	DT40 TDP1 no CPT 16.4µM, DT40 TDP1 CPT inconclusive, ELG1 repair inh inconclusive
CCCCOC(=O)c1ccc(NC(=O)COC(=O)C2CC2C)cc1 (stereo not drawn)	DT40 TDP1 no CPT inconclusive (no result: ELG1 repair inh)
COc1ccc(C(=O)C(CCCCC(CN(C)C)C(=O)c2ccc(OC)cc2)CN(C)C)cc1 (stereo not drawn)	HT1080 IDH1KD tx inconclusive, DT40 TDP1 no CPT 5.8µM, DT40 TDP1 CPT 21µM
COc1ccc(-n2cc(CN(C)C3CCOCC3)c(-c3cccc(F)c3)n2)cc1	HT1080 IDH1KD tx inconclusive, DT40 TDP1 no CPT 18.4µM, HT1080NT lethal inconclusive, DT40 TDP1 CPT inconclusive
COc1ccc(CN2CCC[C@]3(N[C@H](c4ccc(C(F)(F)F)cc4)[C@@H]4C(=O)N(Cc5ccccc5)C(=O)[C@@H]43)C2=O)cc1	DT40 TDP1 no CPT inconclusive, DT40 TDP1 CPT inconclusive (no result: ELG1 repair inh)
